The structures appear in SMILES notation. “And” between values parts separate entries of the source, which are not always exact repeats. Identical values can stand only once. Results filed as inconclusive are left out. The source made the active and inactive calls. Unless noted, the limit is not given here; nearly all actives have AC50 up to about 26 µM.

Test [1] is described as follows: liver-stage malaria parasite growth inhibition, primary screen, cell-based, HepG2, luciferase luminescence, HepG2 viability (AID 624349; in the data active = parasite load remaining mostly below about 12%, no sharp cut-off; inactive = mostly above about 10%;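 also: 100% = mean of DMSO negative control wells on the same plate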). The conditions noted are these: P. berghei liver stage in HepG2, luciferase luminescence, concentration not given here; parasite load remaining: stronger effect = lower value; viability: measured here: HepG2 viability without parasites.
Test [2] can be described thus: stimulators of nuclear beta-catenin in C2C12, primary screen, imaging, WNT3A-conditioned medium, mouse C2C12, NPC library (AID 1117326; in the data active = nuclear beta-catenin stimulation mostly above about 4.2%, no sharp cut-off; inactive = mostly below about 10%; also: reference of the scale not given here). The following applies: stronger effect = higher value.
Test [3] is described as follows: stimulators of insulin release from INS-1E, primary screen, cell-based, 5 mM glucose, NPC library (AID 1117329;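 active = compound raises insulin release from rat beta cells at 5 mM glucose, no numeric limit stated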; also: reference of the scale not given here). The following applies: rat INS-1E insulin secretion, at 10 µM, stronger effect = higher value.
A short description of test [4]: growth inhibition of GSK3B-pretreated HCT116 cells – cell-based, CellTiter-Glo, 0.2 to 20 µM (AID 1117336;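 active = compounds lowering colon cancer cell viability after pretreatment blocking the GSK3B kinase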). The conditions noted are these: HCT116 viability after GSK3B inhibitor, at 20 µM, stronger effect = higher value.
Test [5] can be described thus: inhibition of endothelial tube formation, primary screen, imaging, VEGF stimulated, CD31 staining, tube area, NPC library (AID 1117340;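 active = compound that reduces growth-factor-driven endothelial tube area in a mixed cell culture, no cutoff stated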). The following applies: VEGF-stimulated ADSC/ECFC co-culture, at 10 µM, stronger effect = higher value.
Test [6] in a line: glucagon-like peptide 1 release enhancers, primary assay, NCI-H716 cell line, NPC library (AID 1117341;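 active = compound raises GLP1 secretion from the human gut endocrine cells, with no numeric limit stated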; also: reference of the scale not given here). The following applies: NCI-H716 cells, at 10 µM, stronger effect = higher value.
Test [7] can be described thus: HCT116 colon cancer cell growth inhibition, primary screen, CellTiter-Glo luminescence, NPC library (AID 1117342;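 active = compounds that lower survival of HCT116 colon cancer cells in the luminescence readout, no numeric limit stated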). The conditions noted are these: at 20 µM (top of the series).
Test [8] can be described thus: CellTiter-Glo luminescent readout of SW480 viability loss, NPC library primary (AID 1117343;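 active = compounds that lower viability of the colon cancer cells in the luminescence readout, with no numeric limit stated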). The conditions noted are these: CellTiter-Glo luminescence; at 20 µM (top of the series) unless noted.
Test [9] can be described thus: decreased DLD-1 cellular survival, CellTiter-Glo luminescent readout, NPC compound collection, primary HTS (AID 1117346;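 active = compounds that lower survival of DLD-1 colon cancer cells in the luminescence readout, no cutoff given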). The following applies: DLD-1 viability, CellTiter-Glo luminescence; at 20 µM (top of the series).
The nature of test [10]: growth inhibition of DIPG glioma cells, dose response, cell-based, SU-DIPG-XVII, MIPE5.0, CellTiter-Glo, qHTS (AID 1347060). The conditions noted are these: SU-DIPG-XVII viability, CellTiter-Glo ATP luminescence.
Test [11] in a line: growth inhibition of DIPG glioma cells, dose response, cell-based, SU-DIPG-XIII, MIPE4.0, CellTiter-Glo, qHTS (AID 1347061; cut-off not given, nearly all actives have AC50 up to about 37 µM;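 also: cells exposed to compound for 48 hours before readout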). The following applies: SU-DIPG-XIII viability, CellTiter-Glo ATP luminescence.
Test [12] is described as follows: growth inhibition of DIPG glioma cells, dose response, cell-based, JHH-DIPG-1, MIPE4.0, CellTiter-Glo, qHTS (AID 1347062; cut-off not given, nearly all actives have AC50 up to about 27 µM). The following applies: JHH-DIPG-1 viability, CellTiter-Glo ATP luminescence.
Test [13] can be described thus: viability loss in pontine glioma line – cell-based, SU-DIPG-XXV, MIPE5.0, CellTiter-Glo, qHTS, dose response (AID 1347065).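 Also: cells exposed to compound for 48 hours before ATP readout.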 The conditions noted are these: CellTiter-Glo ATP luminescence.
Test [14] is described as follows: SU-DIPG-VI glioma cell viability, MIPE4.0 library, CellTiter-Glo luminescence, qHTS (AID 1347066; cut-off not given, nearly all actives have AC50 up to about 30 µM;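 also: cells exposed to compound for 48 hours before readout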). The following applies: CellTiter-Glo ATP luminescence.
Test [15] is described as follows: SU-DIPG-XXV glioma cell viability, MIPE5.0 library, qHTS (AID 1347068; cut-off not given, nearly all actives have IC50 up to about 30 µM).
Test [16] in a line: sensitizers of A549 cells to miR-34 induction, primary screen, imaging, A549 dox-inducible miR-34, nuclei and caspase counts (AID 1347080;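 active = compounds whose cell count with miR-34 switched on is under 0.7 times the count with it off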). The conditions noted are these: A549 miR-34 inducible, Hoechst nuclei count, 48 h.
Test [17] is described as follows: survival rescue of mitochondrial mutant cells in low glucose, primary screen, MELAS cybrids, Rieske KO mouse fibroblasts, CellTiter-Glo (AID 1508586;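 active = mean z-score across replicates of 1.96 or higher in either the MELAS or the Rieske mutant cell line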;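 also: z relative to plate mean and SD of compound and empty wells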).
The nature of test [18]: viability rescue of complex I mutant cybrids, primary screen, cell-based, galactose medium, ATP luminescence (AID 1645843;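 active = z-score of at least 1.8 in each of two replicates, scored against plate mean and spread of sample wells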;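 also: positive z means more ATP and so rescue of galactose-driven cybrid death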). The following applies: complex I mutant cybrid cells, 72 h, stronger effect = higher value.
The mark [19] stands for this setting: stronger effect = lower value, cell number ratio, induced over uninduced.
[20] abbreviates: measured here: relative caspase fold change +Dox/-Dox.
Setting [21] is: measured here: total cells with miR-34 induction, stronger effect = lower value.
[22] abbreviates: measured here: total cells without miR-34 induction.
The mark [23] stands for this setting: MELAS cybrid survival, CellTiter-Glo 48 h, stronger effect = higher value.
Setting [24] is: Rieske KO mouse fibroblast survival, CellTiter-Glo 72 h.

With `O=P(O)(O)C(O)(Cn1ccnc1)P(=O)(O)O`, the parasite load remaining in test [1] is 30.2% (inactive). Besides, the viability in [1] amounted to 130%. Moreover, the nuclear beta-catenin stimulation is 0.4% (inactive) in [2] (at 10 µM) and 1% in test [2] (stimulation, at 2 µM). Moreover, the insulin secretion stimulation in test [3] is 0.2% (inactive). The viability decrease in [4] is -1.1% (inactive). For the same compound, the tube area decrease in test [5] is 8.6% (inactive). Moreover, in [6], the GLP1 secretion stimulation is -0.1% (inactive). In addition, in test [7], the inhibition of viability is 16.4% (inactive). In addition, the viability decrease (inhibition) in [8] is 32.9% (inactive); in [9] it was 17.2% (inactive). Also, the outcome in [10], in test [11], in test [12], in test [13], in test [14] and in [15] was inactive. The figures for the fold change in [16] (setting [19]) and in [16] (setting [20]) were 0.851 (inactive) and 1.6, respectively. The cell count worked out at 9230 in test [16] (setting [21]) and 10900 in [16] (setting [22]). The z-score is -0.129 (inactive) and 0.228 (inactive) in test [17] (setting [23]); -0.459 and -1.13 in test [17] (setting [24]); 0.405 (inactive) in test [18].

With `CC1(C)CCC(C)(C)c2cc(NC(=O)c3ccc(C(=O)O)cc3)ccc21`, the nuclear beta-catenin stimulation in [2] (at 10 µM) was 8% (inactive); in test [2] (stimulation, at 2 µM) it was 8.5%. The insulin secretion stimulation in [3] was -0.4% (inactive). The viability decrease in test [4] is 77.6% (active). In addition, the tube area decrease in test [5] is 5.5% (inactive). Also, in test [6], the GLP1 secretion stimulation is 4% (inactive). In addition, the inhibition of viability in test [7] was 69.7% (active). Moreover, the viability decrease (inhibition) in [8] was 47.9% (inactive); in test [9] it was 43.1% (inactive). For the same compound, the compound was classed as inactive in test [10], in test [12], in test [13], in test [14] and in test [15]. The AC50 in test [11] is 23.5 µM (active). For the same compound, the fold change is 0.901 (inactive) in test [16] (setting [19]) and 0.365 in [16] (setting [20]). In addition, the values for the cell count in [16] (setting [21]) and in [16] (setting [22]) were 8210 and 9110, respectively. Also, the results for the z-score in [17] (setting [23]) and in [17] (setting [24]) were 0.242 (inactive) and -0.199, respectively.

For the compound `N=C(N)c1ccc2cc(OC(=O)c3ccc(N=C(N)N)cc3)ccc2c1`, the nuclear beta-catenin stimulation in [2] (at 10 µM) is 0% (inactive); in test [2] (stimulation, at 2 µM), 0.3%. In test [3], the insulin secretion stimulation was 1.85% (inactive). The viability decrease in [4] is 4.1% (inactive). For the same compound, in test [5], the tube area decrease is -18% (inactive). Moreover, in test [6], the GLP1 secretion stimulation was 2.8% (inactive). Further, the inhibition of viability in test [7] is 30.6% (inactive). Moreover, the viability decrease (inhibition) is 36.9% (inactive) in test [8] and 1.2% (inactive) in test [9]. Further, the result in [11], in [12], in test [13], in test [14] and in test [15] was inactive. The fold change was 1.02 (inactive) and 0.918 (inactive) in test [16] (setting [19]); 1.3 and 0.971 in [16] (setting [20]). The cell count in test [16] (setting [21]) was 3730 and 5820; in test [16] (setting [22]), 3670 and 6340. For the same compound, the z-score in test [17] (setting [23]) is -0.205 (inactive); in [17] (setting [24]) it was 0.234.

In the case of `C[C@]12CCC(=O)C=C1[C@@H]1C[C@@H]1[C@H]1[C@@H]3[C@@H]4C[C@@H]4[C@@]4(CCC(=O)O4)[C@@]3(C)CC[C@@H]12`, the nuclear beta-catenin stimulation is 1.8% (inactive) in [2] (at 10 µM) and 3% in test [2] (stimulation, at 2 µM). Further, the insulin secretion stimulation in [3] was 1.5% (inactive). Also, the viability decrease in test [4] is 2.2% (inactive). For the same compound, the tube area decrease in test [5] is 2.8% (inactive). Also, in test [6], the GLP1 secretion stimulation was 3.8% (inactive). For the same compound, in test [7], the inhibition of viability was 27.4% (inactive). The viability decrease (inhibition) in test [8] is -2.6% (inactive); in test [9], 3.1% (inactive). The compound was classed as inactive in [10], in [11], in [12], in [14] and in test [15].

Source of the values: PubChem BioAssay.
